The results in this text go back to PubChem BioAssay (Tox21).

Values joined by “and” are separate entries in the source; they are usually repeats but may differ in a detail not shown here. Equal entries are not always repeated. Results filed as inconclusive are left out. Active and inactive are the calls of the source. Unless noted, calls follow the shape of the dose curve; as a rule, active = well fitted curve in the direction sought with a large enough effect in the repeat runs; inconclusive = weak or mixed curves; inactive = flat fitted curve, though single readings scatter.

Test [1] is described as follows: qHTS assay to test for compound auto fluorescence at 535 nm (green) in HEK293 cells (AID 720680). (In general: In qHTS, concentration-response curves come from the screen itself.)
Test [2] is described as follows: qHTS assay to test for compound auto fluorescence at 535 nm (green) in HEK293 cell free culture (AID 720682). In a few lines: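 Fluorescein serves as the green reference fluorophore; each compound's intrinsic emission at 535 nm (excitation 485 nm) is reported as an equivalent amount of that dye, measured in serum-containing DMEM without cells.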
Test [3] can be described thus: qHTS assay to test for compound auto fluorescence at 590 nm (red) in HEK293 cell free culture (AID 720683). The method, boiled down:
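Cell-free wells of DMEM with 10% FBS received compound, and intrinsic fluorescence was read at excitation/emission 540/590 nm. Values expressed as equivalence to Rose Bengal sodium.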

A short description of test [4]: qHTS assay to test for compound auto fluorescence at 590 nm (red) in HepG2 cell free culture (AID 720684). In a few lines:
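Auto fluorescence equivalency versus Rose Bengal sodium, red channel Ex/Em 540/590 nm; compounds in cell-free MEM/10% FBS; DMSO vehicle control.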

The nature of test [5]: qHTS assay to test for compound auto fluorescence at 460 nm (blue) in HepG2 cell free culture (AID 720685). The method, boiled down: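 Cell-free plates of MEM plus 10% FBS received 23 nL compound or DMSO vehicle; blue-channel (405/460 nm) intensity scored against triamterene as reference fluorophore.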
Test [6] can be described thus: qHTS assay to test for compound auto fluorescence at 535 nm (green) in HepG2 cell free culture (AID 720686).
Test [7] in a line: qHTS assay to test for compound auto fluorescence at 460 nm (blue) in HepG2 cells (AID 720687). The method, boiled down:
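HepG2 cells in MEM with 10% FBS, attached overnight at 37 C, were exposed to compound or DMSO for 1 hr at 37 C, 5% CO2. Blue fluorescence was read at 405/460 nm, with triamterene as reference fluorophore.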

Test [8] concerns the target Glucocorticoid receptor (Homo sapiens) (UniProt P04150). In words: qHTS assay to identify small molecule agonists of the glucocorticoid receptor (GR) signaling pathway (AID 720691; active = well fitted activation curve with a large enough effect in the signal ratio in the repeat runs, not every such curve was filed as active; the % refers to the signal ratio; also: potency is read from the fitted curve at half-maximal effect). In a few lines:
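A HeLa cervical cancer line expressing GR and a glucocorticoid response element-driven beta-lactamase gene is treated with compounds for 18 h; LiveBLAzer B/G FRET substrate is then applied and fluorescence read.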

Test [9] has the same target. Put plainly: qHTS assay to identify small molecule antagonists of the glucocorticoid receptor (GR) signaling pathway (AID 720692; active = well fitted inhibition curve with a large enough effect in the signal ratio in the repeat runs, not every such curve was filed as active; the % refers to the signal ratio; also: potency is read from the fitted curve at half-maximal effect). In a few lines: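 GRE-bla HeLa line, dex-stimulated (5 nM final). Compound exposure 18 h, 37 C. Beta-lactamase FRET read after 2 h RT substrate.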
The nature of test [10]: qHTS assay to test for compound auto fluorescence at 460 nm (blue) in HEK293 cell free culture (AID 720681). The method, boiled down:
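Compounds were added to cell-free DMEM with 10% FBS and fluorescence read directly. The blue channel used 405 nm excitation and 460 nm emission, with triamterene as the reference fluorophore.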

Glucocorticoid receptor (Homo sapiens), sequence (P04150 whole entry, looked up): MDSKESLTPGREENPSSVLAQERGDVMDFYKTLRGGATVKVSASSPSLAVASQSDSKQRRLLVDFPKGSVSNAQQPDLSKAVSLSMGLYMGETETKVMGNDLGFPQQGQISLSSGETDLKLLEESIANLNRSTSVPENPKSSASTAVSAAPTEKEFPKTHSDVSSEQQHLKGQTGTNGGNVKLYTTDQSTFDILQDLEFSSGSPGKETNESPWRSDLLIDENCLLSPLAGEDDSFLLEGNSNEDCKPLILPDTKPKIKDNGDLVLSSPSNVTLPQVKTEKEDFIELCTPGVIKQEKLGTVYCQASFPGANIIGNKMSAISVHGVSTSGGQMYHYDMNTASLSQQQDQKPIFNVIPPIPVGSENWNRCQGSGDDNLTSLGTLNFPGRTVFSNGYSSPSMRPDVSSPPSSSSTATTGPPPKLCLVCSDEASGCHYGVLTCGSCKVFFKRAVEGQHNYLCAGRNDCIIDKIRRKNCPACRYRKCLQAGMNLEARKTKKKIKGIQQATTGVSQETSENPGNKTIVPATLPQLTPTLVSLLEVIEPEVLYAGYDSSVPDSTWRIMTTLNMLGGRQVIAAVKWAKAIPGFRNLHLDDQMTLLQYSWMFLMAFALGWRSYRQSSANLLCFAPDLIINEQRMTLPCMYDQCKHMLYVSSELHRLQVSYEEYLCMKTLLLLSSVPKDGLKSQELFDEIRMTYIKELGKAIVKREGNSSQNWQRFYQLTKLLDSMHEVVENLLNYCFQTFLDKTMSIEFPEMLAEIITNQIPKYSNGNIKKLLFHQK

With `O=C[C@H](O)[C@@H](O)[C@H](O)[C@H](O)CO`, the result in test [1], in test [2], in [3], in test [4], in [5] and in [6] was inactive. Further, the outcome in test [7] was inactive. The Potency entry in [8] and in [9] was “inactive” each time.
Take `CCn1nc(C(=O)O)c(=O)c2cc3c(cc21)OCO3`: the outcome in test [1], in [2], in [3], in [4], in test [5] and in test [6] was inactive. Also, the Potency entry in test [8] and in [9] was “inactive” each time.
As for `CCOC(=O)c1c(C)n(C)c2ccc(O)cc12`, the molecule was classed as inactive in test [1], in [2], in test [3], in test [4], in test [5] and in test [6]. Moreover, in [7], the outcome was inactive. In addition, the Potency entry in [8] and in test [9] was “inactive” in each case.
Consider `COc1ccc2c(c1)c(CC(=O)OCC(=O)O)c(C)n2C(=O)c1ccc(Cl)cc1`, for which the molecule was classed as inactive in [1], in test [2], in test [3], in test [4], in [5] and in test [6]. Further, in test [7], the molecule was called inactive. Besides, the Potency result in test [8] is “inactive”.
Turning to `CN(C)CCCNCCCN(C)C`, the molecule was called inactive in test [1], in test [2], in test [3], in test [4], in [5] and in test [6]. Further, in [7], the outcome was inactive. The Potency entry in test [8] and in [9] was “inactive” each time.
Turning to `CC1(C)CO[C@@H](CC(=O)O)CN1`, the call in [1], in test [2], in test [3], in test [4], in test [5] and in test [6] was inactive. Moreover, in [7], the molecule was called inactive. Besides, the Potency entry in test [8] was “inactive”.
Regarding `CCOC(=O)C(=O)OCC`, the outcome in test [1], in [10], in test [2], in [3], in test [5] and in test [6] was inactive. Moreover, the Potency entry in test [8] and in [9] was “inactive” each time.
As for `Nc1c2c(nc3ccccc13)CCCC2O` (stereo unspecified), the call in [1], in test [10], in test [2], in test [3], in test [5] and in [6] was inactive. The Potency entry in test [8] and in test [9] was “inactive” in each case.
For the molecule `C=C(C)C(=O)OCCCCCCCC(C)C`, the result in [1], in test [2], in test [3], in test [5], in [6] and in test [7] was inactive. Moreover, in test [8], the Potency result was “inactive”.
As for `CCc1nccnc1CC`, the result in test [1], in test [2], in test [3], in [5] and in test [6] was inactive.
Turning to `COC(=O)CC(C)=O`, the molecule was called inactive in test [1], in [2], in test [3], in [4], in test [5] and in test [6]. Moreover, the result in [7] was inactive. Also, the Potency result in test [8] and in test [9] was “inactive” throughout.
With `Cc1[nH]c(=O)c(C#N)cc1-c1ccc2nccn2c1`, the molecule was called inactive in [1], in test [10], in test [2], in [3], in test [5] and in test [6]. Also, the Potency result in test [8] and in [9] was “inactive” in each case.
Take `CCOC(=O)CCC(C)=O`: the result in [1], in test [2], in [3], in [4], in test [5] and in [6] was inactive. Further, the Potency result in [8] and in test [9] was “inactive” in each case.
For the molecule `C=C(C)CS(=O)(=O)O`, the outcome in test [1], in test [2], in test [3], in test [4], in test [5] and in test [6] was inactive. Also, the molecule was called inactive in test [7]. Further, the Potency entry in test [8] and in [9] was “inactive” in each case.
Consider `CCOC(C)(C)C`, for which the result in [1], in test [2], in [3], in test [4], in [5] and in test [6] was inactive. In [7], the outcome was inactive.
As to `CN1CCN(c2cc3c(cc2F)c(=O)c(C(=O)O)cn3-c2ccc(F)cc2)CC1`, the outcome in test [1], in test [2], in test [3], in test [4], in [5] and in [6] was inactive. The result in test [7] was inactive. Also, in test [8], the Potency entry was “inactive”.
Regarding `O=c1cc(-c2ccccc2)oc2ccccc12`, the result in [1], in test [2], in [3], in [4], in [5] and in test [6] was inactive. The call in test [7] was inactive. Further, in [9], the Potency was 27.5 µM (active) and 14.3 µM (active).
`CC1=CC(C)C(C=O)CC1` (stereo unspecified): the outcome in [1], in [2], in test [3], in test [4], in test [5] and in [6] was inactive. The outcome in test [7] was inactive. For the same molecule, the Potency entry in test [8] and in test [9] was “inactive” throughout.
In the case of `COC(=O)NN`, the molecule was classed as inactive in test [1], in test [2], in test [3], in [4], in [5] and in [6]. Moreover, the molecule was called inactive in test [7]. The Potency result in test [8] and in [9] was “inactive” throughout.
As to `CC(C)CCCC(C)N` (stereo unspecified), the call in test [1], in test [2], in test [3], in test [4], in [5] and in test [6] was inactive. In test [7], the call was inactive. Further, the Potency result in test [8] and in test [9] was “inactive” throughout.
Consider `CC(=O)OCC(=O)[C@@]1(O)CCC2C3CCC4=CC(=O)CC[C@]4(C)C3[C@@H](O)C[C@@]21C` (stereo partly specified), for which the result in [1], in test [2], in test [3], in test [4], in test [5] and in [6] was inactive. For the same molecule, the molecule was called inactive in [7]. The Potency in test [8] was 0.134 µM (active).
Take `Cc1ccc(C#N)cc1`: the result in test [1], in test [10], in test [2], in test [3], in test [5] and in test [6] was inactive. Besides, the Potency result in test [8] and in [9] was “inactive” in each case.
As for `c1cnc(N2CCN(Cc3ccc4c(c3)OCO4)CC2)nc1`, the call in test [1], in test [2], in [3], in test [4], in test [5] and in test [6] was inactive. Also, the call in [7] was inactive. Besides, the Potency result in [8] and in test [9] was “inactive” each time.
Take `CC(=O)N(CC(O)CO)c1c(I)c(C(=O)NCCO)c(I)c(C(=O)NCC(O)CO)c1I` (stereo unspecified): the result in test [1], in test [2], in [3], in [4], in test [5] and in test [6] was inactive. Also, the call in test [7] was inactive.
For the molecule `N[C@@H](C(=O)N[C@@H]1C(=O)N2C(C(=O)O)=C(Cl)CS[C@H]12)c1ccccc1`, the molecule was classed as inactive in [1], in [2], in [3], in test [4], in test [5] and in test [6]. Also, the result in test [7] was inactive. Also, the Potency entry in test [8] was “inactive”.
For the molecule `NS(=O)(=O)c1cc2c(cc1Cl)NC(C1CC3C=CC1C3)NS2(=O)=O` (stereo unspecified), the call in test [1], in test [2], in [3], in test [4], in test [5] and in test [6] was inactive. Also, in [7], the call was inactive. Further, the Potency entry in test [8] and in test [9] was “inactive” in each case.
As for `O=C(O)CCCl`, the molecule was classed as inactive in [1], in test [2], in test [3], in test [4], in test [5] and in test [6]. In addition, the Potency entry in [8] and in [9] was “inactive” each time.
On to `CCOC(=O)Nc1ccc(NCc2ccc(F)cc2)nc1N`, for which the outcome in test [1], in [2], in [3] and in [6] was inactive. The Potency entry in [8] and in test [9] was “inactive” each time.
On to `CC(=O)OCC(=O)[C@@]1(O)CC[C@H]2[C@@H]3CCC4=CC(=O)CC[C@]4(C)[C@H]3C(=O)C[C@@]21C`, for which the result in test [1], in test [2], in test [3], in test [4], in test [5] and in test [6] was inactive. Also, the outcome in test [7] was inactive.
In the case of `CN1CCCC1`, the molecule was called inactive in test [1], in test [2], in [3], in test [4], in test [5] and in [6]. The call in [7] was inactive.
In the case of `CC(=O)CC(C)(C)C1CCCCC1`, the call in test [1], in [2], in [3], in [5], in [6] and in test [7] was inactive.
`O=c1cc(CO)occ1O`: the molecule was classed as inactive in test [1], in [2], in test [3], in test [4], in test [5] and in test [6]. For the same molecule, the Potency entry in test [8] and in test [9] was “inactive” in each case.
With `CC(C)OC(=O)c1ccccc1`, the molecule was called inactive in test [1], in [10], in test [2], in [3], in test [5] and in test [6]. Also, the Potency result in [8] and in [9] was “inactive” each time.
In the case of `CCCCCSCCCCC`, the molecule was called inactive in [1], in test [2], in test [3], in [4], in test [5] and in test [6]. For the same molecule, the outcome in test [7] was inactive.
For the molecule `NCCCNCCSP(=O)(O)O`, the molecule was classed as inactive in test [1], in test [2], in test [3], in [4], in test [5] and in test [6]. In test [7], the molecule was classed as inactive. The Potency entry in test [8] was “inactive”.
As to `CC(C)(O)C#CC(C)(C)O`, the outcome in [1], in test [2], in [3], in [4], in [5] and in [6] was inactive. In addition, in test [7], the outcome was inactive.
Turning to `COC(=O)c1ccc(C)cc1C1=NC(C)(C(C)C)C(=O)N1` (stereo unspecified), the outcome in [1], in [2], in test [3], in [4], in test [5] and in test [6] was inactive. Moreover, in test [7], the result was inactive. In addition, the Potency result in [8] and in test [9] was “inactive” in each case.
Regarding `CCN(CC)CCOCCOC(=O)C1(c2ccccc2)CCCC1`, the molecule was called inactive in test [1], in test [2], in test [3], in [4], in test [5] and in test [6]. Besides, the outcome in test [7] was inactive. The Potency result in test [8] is “inactive”.
